Data on 5 molecules can be found in ChEMBL document CHEMBL3988442, “University of Dundee, Small-Polar-MMV Screening Library” (2021).

For some assays here: Results with a measured potency or affinity are listed apart.

Common to all, as to set-up: scale not given: direction of the effect not stated beside the values
For test [1], the target named is Protein translocase subunit SecA (Escherichia coli (strain K12)) (UniProt P10408). Kind of test: Assay to Identify E. coli SecA ATPase Inhibitors. In kind it is functional. The note with it: 30 µM.
For test [2], the target named is T1, Ubiquitin-activating enzyme e1, putative (Leishmania donovani (strain BPK282A1)) (UniProt E9BSI1).
T1 sequence (whole entry): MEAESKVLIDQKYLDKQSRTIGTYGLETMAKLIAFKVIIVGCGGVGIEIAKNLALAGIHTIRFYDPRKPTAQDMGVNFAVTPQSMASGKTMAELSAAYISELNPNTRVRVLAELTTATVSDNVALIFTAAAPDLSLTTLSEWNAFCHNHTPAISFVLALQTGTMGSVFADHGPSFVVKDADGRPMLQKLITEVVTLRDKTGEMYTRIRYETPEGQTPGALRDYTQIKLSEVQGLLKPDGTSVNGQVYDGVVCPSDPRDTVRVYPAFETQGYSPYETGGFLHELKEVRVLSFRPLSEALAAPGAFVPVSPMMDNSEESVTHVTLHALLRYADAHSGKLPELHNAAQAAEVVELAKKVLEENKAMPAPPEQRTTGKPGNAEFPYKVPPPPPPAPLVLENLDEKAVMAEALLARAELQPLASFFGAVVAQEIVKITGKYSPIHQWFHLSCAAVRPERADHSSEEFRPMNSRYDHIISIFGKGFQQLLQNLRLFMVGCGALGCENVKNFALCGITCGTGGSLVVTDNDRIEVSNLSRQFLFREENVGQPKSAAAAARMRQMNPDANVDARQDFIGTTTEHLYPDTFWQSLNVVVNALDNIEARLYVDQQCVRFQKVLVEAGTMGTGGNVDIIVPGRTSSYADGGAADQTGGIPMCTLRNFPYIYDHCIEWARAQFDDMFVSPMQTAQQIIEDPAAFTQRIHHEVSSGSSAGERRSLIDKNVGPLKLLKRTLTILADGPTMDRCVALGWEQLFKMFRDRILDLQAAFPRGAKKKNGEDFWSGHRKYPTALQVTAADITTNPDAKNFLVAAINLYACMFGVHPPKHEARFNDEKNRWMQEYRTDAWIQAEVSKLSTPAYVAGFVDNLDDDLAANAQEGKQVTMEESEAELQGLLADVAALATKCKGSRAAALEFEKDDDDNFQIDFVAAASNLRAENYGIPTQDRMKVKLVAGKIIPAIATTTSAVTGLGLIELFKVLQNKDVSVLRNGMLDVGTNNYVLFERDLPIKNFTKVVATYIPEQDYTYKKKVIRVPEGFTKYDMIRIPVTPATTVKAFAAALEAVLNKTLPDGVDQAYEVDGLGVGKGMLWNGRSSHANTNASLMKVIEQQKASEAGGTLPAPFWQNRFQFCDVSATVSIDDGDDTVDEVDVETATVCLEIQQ
As to the kind of experiment: Leishmania donovani Ubiquitin Activating Enzyme (LdE1). The settings on record: 30 µM. The class given is functional.

Test [3] addresses T2, Aspartate--tRNA(Asp/Asn) ligase (Mycobacterium tuberculosis (strain ATCC 25618 / H37Rv)) (UniProt P9WFW3).
T2 sequence (whole entry): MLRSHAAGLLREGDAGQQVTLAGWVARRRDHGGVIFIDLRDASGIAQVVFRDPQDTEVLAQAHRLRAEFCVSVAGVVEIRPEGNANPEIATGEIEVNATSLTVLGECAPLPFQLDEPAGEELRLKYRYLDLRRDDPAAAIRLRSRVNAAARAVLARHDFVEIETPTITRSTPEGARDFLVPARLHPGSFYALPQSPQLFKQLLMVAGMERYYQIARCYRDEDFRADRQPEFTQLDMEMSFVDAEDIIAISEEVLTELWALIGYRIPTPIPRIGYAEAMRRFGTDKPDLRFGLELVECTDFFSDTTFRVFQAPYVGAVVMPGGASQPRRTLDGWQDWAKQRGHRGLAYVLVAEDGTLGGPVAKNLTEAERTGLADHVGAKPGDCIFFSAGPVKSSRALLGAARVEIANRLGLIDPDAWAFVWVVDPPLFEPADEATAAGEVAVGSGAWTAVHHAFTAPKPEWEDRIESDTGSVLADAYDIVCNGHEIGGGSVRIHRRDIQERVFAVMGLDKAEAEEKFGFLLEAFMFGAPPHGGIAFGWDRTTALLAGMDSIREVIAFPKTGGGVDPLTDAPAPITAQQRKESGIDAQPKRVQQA
Kind of test: Assay for Asp RNA synthetase-1 from Mycobacterium tuberculosis. In kind it is functional. The note with it: 30 µM.

The target in test [4] is AMP-activated protein kinase, AMPK (Homo sapiens) (UniProt P54646+O43741+P54619+Q9UGJ0+Q9Y478+Q13131+Q9UGI9). Kind of test: AMP-dependent Kinase enzyme assay. An in vitro enzyme assay that detects ADP turnover that is directly proportional to AMPK activity. This uses naive AMPK that is activated during the assay with MK-8722. The class given is functional. The settings on record: 30 µM.

Test [5] addresses Sialic acid-binding Ig-like lectin 9 (Homo sapiens) (UniProt Q9Y336). Kind of test: Hs-Siglec9 ALPHAscreen SOP 20170721. The settings on record: 10 µM. (In Alpha technology, singlet oxygen from a donor bead excites a nearby acceptor bead.)
Another test has as its system Trypanosoma cruzi. Kind of test: Trypanosoma cruzi phosphomannomutase and mannose-1-phosphate guanylyltransferase assay. In kind it is functional. The settings on record: 10 µM.
Test [6] deals with T3, Arginase-2, mitochondrial (Homo sapiens) (UniProt P78540).
T3 sequence (whole entry): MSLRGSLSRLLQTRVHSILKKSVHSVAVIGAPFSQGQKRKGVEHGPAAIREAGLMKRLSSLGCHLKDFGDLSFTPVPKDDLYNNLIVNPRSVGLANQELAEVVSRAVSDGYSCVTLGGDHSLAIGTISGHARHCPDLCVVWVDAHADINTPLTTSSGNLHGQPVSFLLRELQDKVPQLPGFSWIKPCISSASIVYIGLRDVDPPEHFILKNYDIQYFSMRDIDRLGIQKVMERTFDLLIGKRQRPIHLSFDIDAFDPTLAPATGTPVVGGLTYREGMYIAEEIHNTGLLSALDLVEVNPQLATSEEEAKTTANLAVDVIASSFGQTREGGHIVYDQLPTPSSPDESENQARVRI
As to the kind of experiment: in vitro enzyme assay to detect the production of urea directly proportional to the activity of Arginase II. Further: in the data most compounds retested in dose-response had high values. The class given is functional. The note with it: 33.3 µM.

Test [7] deals with T4, Proteasome subunit beta (Trypanosoma cruzi) (UniProt O96673).
T4 sequence (whole entry): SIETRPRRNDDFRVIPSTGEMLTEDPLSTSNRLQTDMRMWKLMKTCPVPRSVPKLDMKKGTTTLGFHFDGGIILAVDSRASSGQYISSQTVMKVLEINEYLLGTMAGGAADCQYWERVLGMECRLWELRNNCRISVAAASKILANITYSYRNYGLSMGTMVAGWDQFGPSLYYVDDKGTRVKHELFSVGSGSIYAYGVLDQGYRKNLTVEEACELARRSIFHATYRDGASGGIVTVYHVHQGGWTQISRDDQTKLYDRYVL
Kind of test: Trypanosoma cruzi proteasome chymotrypsin-like activity (TcProtChymo) assay. Further: in the data most compounds retested in dose-response had high values. In kind it is functional. The note with it: 9.37 µM.

For a further test, the species on record is Homo sapiens. Kind of test: To identify inhibition of the IFN signalling (Jak-Stat) pathway via expression of an eGFP reporter gene under the control of an IFN-stimulated response element (ISRE) containing MxA promoter. The note with it: 30 µM. The class given is functional. On the technique in general: Reporter assays use an easily measured gene product as a stand-in for the process of interest.

In test [8] the target is Shiga toxin 2 (Escherichia coli O157:H7) (UniProt P09385+P09386). As to the kind of experiment: E. coli 0.157:H7 Shiga Toxin SOP - stx2 screening assay. The class given is functional. The settings on record: 30 µM.
The target of test [9] is T5, Tyrosyl-tRNA synthetase, putative (Trypanosoma cruzi (strain CL Brener)) (UniProt Q4DSP6).
T5 sequence (whole entry): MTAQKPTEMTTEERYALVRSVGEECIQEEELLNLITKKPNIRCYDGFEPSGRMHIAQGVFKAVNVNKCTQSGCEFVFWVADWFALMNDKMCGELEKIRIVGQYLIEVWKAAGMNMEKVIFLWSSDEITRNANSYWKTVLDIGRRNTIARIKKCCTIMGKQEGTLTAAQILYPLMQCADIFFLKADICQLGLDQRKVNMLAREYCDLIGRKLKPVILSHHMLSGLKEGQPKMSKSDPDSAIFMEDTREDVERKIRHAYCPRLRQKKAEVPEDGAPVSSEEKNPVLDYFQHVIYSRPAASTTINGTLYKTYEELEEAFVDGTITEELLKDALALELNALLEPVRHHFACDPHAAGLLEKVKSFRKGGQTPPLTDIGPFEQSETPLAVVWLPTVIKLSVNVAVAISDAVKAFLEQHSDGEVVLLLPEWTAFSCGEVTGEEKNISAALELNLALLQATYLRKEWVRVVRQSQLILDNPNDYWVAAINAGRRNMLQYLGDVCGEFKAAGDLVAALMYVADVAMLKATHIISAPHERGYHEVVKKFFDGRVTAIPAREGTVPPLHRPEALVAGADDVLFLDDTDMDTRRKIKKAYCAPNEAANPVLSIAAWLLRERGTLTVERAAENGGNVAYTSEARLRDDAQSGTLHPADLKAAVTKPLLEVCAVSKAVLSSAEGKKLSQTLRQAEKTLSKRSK
As to the kind of experiment: Trypanosoma cruzi tyrosyl tRNA synthetase (TcYRS) _High Tyrosine SOP. Further: in the data most compounds retested in dose-response had high values. In kind it is functional. The note with it: 30 µM.

Test [10] concerns the target T5, Tyrosyl-tRNA synthetase, putative (Trypanosoma cruzi (strain CL Brener)). Kind of test: Trypanosoma cruzi tyrosyl tRNA synthetase (TcYRS) SOP. In kind it is functional. The note with it: 30 µM.
The target of test [11] is Chromo domain-containing protein 1 (Saccharomyces cerevisiae (strain ATCC 204508 / S288c) (Baker's yeast)) (UniProt P32657). As to the kind of experiment: ScCHD-1 Enzyme Inhibition Assay. Further: in the data most compounds retested in dose-response had high values. The note with it: 30 µM. In kind it is functional.
Chain of Chromo domain-containing protein 1 (Saccharomyces cerevisiae (strain ATCC 204508 / S288c) (Baker's yeast)) (P32657 whole entry, the tested form may be a part): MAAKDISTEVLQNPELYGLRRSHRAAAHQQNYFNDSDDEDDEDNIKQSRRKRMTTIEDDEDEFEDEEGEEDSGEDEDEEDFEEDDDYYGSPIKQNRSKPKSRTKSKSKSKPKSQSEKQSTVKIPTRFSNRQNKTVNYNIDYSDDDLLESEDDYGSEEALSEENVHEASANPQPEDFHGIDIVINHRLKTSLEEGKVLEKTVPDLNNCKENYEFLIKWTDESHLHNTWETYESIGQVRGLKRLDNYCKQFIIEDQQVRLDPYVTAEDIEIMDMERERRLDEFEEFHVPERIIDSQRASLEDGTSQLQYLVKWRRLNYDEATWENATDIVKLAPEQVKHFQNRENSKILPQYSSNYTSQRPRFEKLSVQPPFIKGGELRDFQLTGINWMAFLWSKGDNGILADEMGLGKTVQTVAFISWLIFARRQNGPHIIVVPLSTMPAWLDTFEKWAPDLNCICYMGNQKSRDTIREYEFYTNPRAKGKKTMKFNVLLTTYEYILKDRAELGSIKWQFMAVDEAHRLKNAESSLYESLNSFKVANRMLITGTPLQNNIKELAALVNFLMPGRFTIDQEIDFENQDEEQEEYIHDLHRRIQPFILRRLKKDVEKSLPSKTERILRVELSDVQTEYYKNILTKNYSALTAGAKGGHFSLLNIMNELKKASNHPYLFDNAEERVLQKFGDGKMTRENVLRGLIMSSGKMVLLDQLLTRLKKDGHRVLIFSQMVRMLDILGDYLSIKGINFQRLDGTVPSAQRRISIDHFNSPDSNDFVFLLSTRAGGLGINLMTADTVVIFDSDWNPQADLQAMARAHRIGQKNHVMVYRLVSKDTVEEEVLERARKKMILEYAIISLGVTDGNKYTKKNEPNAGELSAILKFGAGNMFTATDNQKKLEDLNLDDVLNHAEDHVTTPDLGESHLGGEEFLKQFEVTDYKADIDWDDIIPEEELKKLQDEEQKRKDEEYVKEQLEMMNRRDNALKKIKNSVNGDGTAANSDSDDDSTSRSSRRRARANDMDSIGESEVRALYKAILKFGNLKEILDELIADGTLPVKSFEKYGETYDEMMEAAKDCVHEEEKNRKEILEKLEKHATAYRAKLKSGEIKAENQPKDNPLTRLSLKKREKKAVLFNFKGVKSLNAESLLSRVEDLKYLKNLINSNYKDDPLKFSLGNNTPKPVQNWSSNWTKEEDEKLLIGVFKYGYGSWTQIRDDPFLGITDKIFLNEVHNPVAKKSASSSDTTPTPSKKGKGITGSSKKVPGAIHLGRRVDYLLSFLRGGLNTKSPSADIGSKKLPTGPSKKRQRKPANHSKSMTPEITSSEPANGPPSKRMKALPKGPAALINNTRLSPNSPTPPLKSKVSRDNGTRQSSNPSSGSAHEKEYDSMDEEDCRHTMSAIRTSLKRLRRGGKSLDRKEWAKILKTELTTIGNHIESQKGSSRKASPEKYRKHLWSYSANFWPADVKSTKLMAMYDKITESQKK

Chain of Protein translocase subunit SecA (Escherichia coli (strain K12)) (P10408 whole entry): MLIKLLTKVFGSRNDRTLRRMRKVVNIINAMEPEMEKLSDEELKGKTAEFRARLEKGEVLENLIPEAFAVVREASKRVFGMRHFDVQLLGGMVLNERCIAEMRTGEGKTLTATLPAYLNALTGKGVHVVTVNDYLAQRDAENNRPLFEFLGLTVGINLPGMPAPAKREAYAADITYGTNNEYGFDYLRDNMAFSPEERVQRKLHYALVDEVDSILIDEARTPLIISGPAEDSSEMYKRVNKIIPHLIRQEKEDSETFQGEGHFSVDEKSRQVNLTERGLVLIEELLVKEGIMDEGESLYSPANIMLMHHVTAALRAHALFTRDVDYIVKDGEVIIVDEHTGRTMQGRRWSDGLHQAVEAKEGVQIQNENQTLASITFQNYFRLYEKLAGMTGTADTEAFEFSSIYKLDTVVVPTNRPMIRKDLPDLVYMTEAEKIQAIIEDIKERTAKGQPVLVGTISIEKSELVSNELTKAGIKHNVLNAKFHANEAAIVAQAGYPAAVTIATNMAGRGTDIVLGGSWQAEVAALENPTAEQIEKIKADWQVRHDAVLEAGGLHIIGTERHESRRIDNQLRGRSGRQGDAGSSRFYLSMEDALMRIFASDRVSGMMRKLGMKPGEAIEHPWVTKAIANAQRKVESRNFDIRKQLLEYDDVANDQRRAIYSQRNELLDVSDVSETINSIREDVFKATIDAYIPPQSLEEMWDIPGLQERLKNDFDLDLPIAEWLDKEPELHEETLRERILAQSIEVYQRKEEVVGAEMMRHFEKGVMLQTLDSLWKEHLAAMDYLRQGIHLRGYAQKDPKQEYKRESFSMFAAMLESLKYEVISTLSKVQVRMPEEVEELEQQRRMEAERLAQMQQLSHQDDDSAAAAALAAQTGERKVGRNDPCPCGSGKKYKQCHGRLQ
Chain of Sialic acid-binding Ig-like lectin 9 (Homo sapiens) (Q9Y336 whole entry): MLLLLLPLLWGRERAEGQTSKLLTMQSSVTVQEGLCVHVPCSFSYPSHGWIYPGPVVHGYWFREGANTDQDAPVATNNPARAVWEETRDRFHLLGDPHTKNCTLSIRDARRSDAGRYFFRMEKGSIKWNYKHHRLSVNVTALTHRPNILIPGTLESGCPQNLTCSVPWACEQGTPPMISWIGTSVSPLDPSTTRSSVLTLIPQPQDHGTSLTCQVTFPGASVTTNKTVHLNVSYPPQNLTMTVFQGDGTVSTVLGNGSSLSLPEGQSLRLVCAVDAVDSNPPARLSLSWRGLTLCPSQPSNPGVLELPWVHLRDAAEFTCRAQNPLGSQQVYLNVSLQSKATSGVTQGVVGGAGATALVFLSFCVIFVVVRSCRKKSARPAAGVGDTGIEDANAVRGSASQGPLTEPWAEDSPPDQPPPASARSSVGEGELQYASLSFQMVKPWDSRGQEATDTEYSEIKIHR

For `CN1CCC2(CC1)CNC(=O)c1ccccc1O2`, the Percent Effect in test [1] was -3.91%; in test [2], 6.76%; in test [3] it was -2.4%; in test [4] it was 13.4%; in test [5], 4.99%; in the test on Trypanosoma cruzi it was -5.34%. The Percent Effect in test [6] was found to be 0.232%; in test [7], 10.3%; in the test filed under Homo sapiens, 1.44%; in test [8] it was 12.6%; in [9], 6.45%; in [10] it was 6.49%. The Percent Effect in [11] is -6.62%.

`CN1C(=O)C2(CCN(CCO)C2)c2ccccc21` (stereo not given): the Percent Effect in test [1] is -3.9%; in test [2], 10.8%; in [3], -3.9%; in [4] it was 5.24%; in [5], -5.82%; in the test with Trypanosoma cruzi, -4.01%. Besides, the Percent Effect is 0.319% in test [6]; 24.9% in test [7]; -2.44% in the test filed under Homo sapiens; -6.34% in test [8]; 1.08% in test [9]; 12.8% in test [10]. For the same molecule, in [11], the Percent Effect was -1.83%.

For the molecule `O=C(Cc1ccc(O)c(Cl)c1)N1CCN(CC2CC2)[C@@H]2CS(=O)(=O)C[C@@H]21`, the Percent Effect in test [1] is -7.75%; in test [2], -1.39%; in test [3], 4.65%; in [4] it was -2.21%; in [5], 15.8%; in the test with Trypanosoma cruzi it was -1.46%. The Percent Effect in [6] is 0%; in test [7], 7.54%; in the test filed under Homo sapiens, -5.81%; in test [8], -19.1%; in [9], -2.1%; in test [10], -2.56%. Besides, in [11], the Percent Effect is -1.95%.

On to `Cc1ccc(N2CCO[C@H]3CN(Cc4ccncc4)C[C@H]32)nn1`, for which the Percent Effect was -2.06% in test [1]; 2.7% in test [2]; 2.28% in test [3]; 3.63% in test [4]; -2.84% in test [5]; -2.83% in the test with Trypanosoma cruzi. In addition, the Percent Effect in [6] is 1.59%; in test [7], 19.6%; in the test listed under Homo sapiens, 4.04%; in [8], -5.64%; in test [9], 8.65%; in test [10], 10.3%. Moreover, in test [11], the Percent Effect was -5.13%.

On to `c1cncc(N2CCCC3(CN(Cc4cccs4)CCO3)C2)c1` (stereo not given), for which the Percent Effect in test [1] is -4.82%; in [2], 8.11%; in [3], 1.48%; in [4] it was -14.4%; in test [5], -11.3%; in the test on Trypanosoma cruzi, -4.2%. Moreover, the Percent Effect was -1.59% in test [6]; 8.12% in test [7]; 29.1% in the test filed under Homo sapiens; 1.28% in test [8]; -1.08% in test [9]; 5.13% in [10]. Moreover, the Percent Effect in test [11] was -3.66%.
